# According to paper PMC7862700, “An all-to-all approach to the identification of sequence-specific readers for epigenetic DNA modifications on cytosine”:
# Assays:
# Assay in all cases: DAPPL (digital affinity profiling via proximity ligation, sequencing); 10 mM Tris-HCl pH 7.5, 50 mM NaCl, 1 mM DTT, 4% glycerol, room temperature, 30 min; GST-TFs on glutathione beads, 16-mer random dsDNA library, 0.1% formaldehyde crosslink after washing; high values mean tight binding
# FEV = target: T1, FEV (Homo sapiens, UniProt Q99581 1-238); settings: protein: recombinant; tags: N-terminal GST; dsDNA, one strand shown
# T1 sequence: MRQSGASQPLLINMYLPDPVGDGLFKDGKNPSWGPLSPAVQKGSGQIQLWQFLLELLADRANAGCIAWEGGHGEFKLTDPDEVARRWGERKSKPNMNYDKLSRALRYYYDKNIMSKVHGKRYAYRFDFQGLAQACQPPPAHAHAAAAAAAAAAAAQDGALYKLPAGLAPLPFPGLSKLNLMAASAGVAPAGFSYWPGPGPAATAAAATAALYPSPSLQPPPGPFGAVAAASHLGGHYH
# Procedure, shortened: (§1)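 GST fusions of human transcription factors were expressed in yeast and captured with glutathione beads. Once given DNA barcodes and pooled alongside a tag-only sample, they were incubated for 30 min at room temperature with 200 nmole of a random double-stranded 16-mer DNA library in Tris/NaCl/DTT/glycerol buffer, then washed, crosslinked (0.1% formaldehyde), proximity-ligated, PCR-amplified and sequenced on an Illumina NextSeq500. The binding signal of each hexamer is its read frequency for a factor divided by its frequency for the tag-only sample.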
# ETV5 = ETV5 (Homo sapiens, UniProt P41161 1-510); settings: protein: recombinant; tags: N-terminal GST; dsDNA, one strand shown
# Procedure, shortened: as §1
# HSF1 = HSF1 (Homo sapiens, UniProt Q00613 1-529); settings: protein: recombinant; tags: N-terminal GST; chain copies: 3; dsDNA, one strand shown
# Procedure, shortened: as §1
# SPIC = target: T2, SPIC (Homo sapiens, UniProt Q8N5J4 1-248); settings: protein: recombinant; tags: N-terminal GST; dsDNA, one strand shown
# T2 sequence: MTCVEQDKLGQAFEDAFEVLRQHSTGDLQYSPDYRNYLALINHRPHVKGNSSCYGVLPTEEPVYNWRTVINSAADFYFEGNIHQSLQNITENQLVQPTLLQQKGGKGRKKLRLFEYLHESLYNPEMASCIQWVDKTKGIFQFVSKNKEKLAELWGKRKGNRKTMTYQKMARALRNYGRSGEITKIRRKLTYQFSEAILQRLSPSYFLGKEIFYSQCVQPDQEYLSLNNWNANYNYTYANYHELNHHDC
# Procedure, shortened: as §1
# ELF4 = ELF4 (Homo sapiens, UniProt Q99607 1-663); settings: protein: recombinant; tags: N-terminal GST; dsDNA, one strand shown
# Procedure, shortened: as §1
# ELK4 = target: T3, ELK4 (Homo sapiens, UniProt P28324-2 1-405); settings: protein: recombinant; tags: N-terminal GST; dsDNA, one strand shown
# T3 sequence: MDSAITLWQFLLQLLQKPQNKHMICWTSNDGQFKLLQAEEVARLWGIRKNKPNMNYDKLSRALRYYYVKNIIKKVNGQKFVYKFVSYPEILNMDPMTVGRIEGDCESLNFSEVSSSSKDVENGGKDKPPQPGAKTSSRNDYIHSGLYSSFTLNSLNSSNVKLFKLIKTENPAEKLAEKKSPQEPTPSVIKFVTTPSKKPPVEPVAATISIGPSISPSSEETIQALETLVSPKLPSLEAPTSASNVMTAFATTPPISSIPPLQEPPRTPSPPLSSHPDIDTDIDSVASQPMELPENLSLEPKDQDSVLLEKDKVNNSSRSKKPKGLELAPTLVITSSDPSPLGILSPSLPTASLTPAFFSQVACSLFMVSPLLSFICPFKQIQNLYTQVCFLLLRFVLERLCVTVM
# Procedure, shortened: as §1
# ETV2 = target: T4, ETV2 (Homo sapiens, UniProt O00321 1-342); settings: protein: recombinant; tags: N-terminal GST; dsDNA, one strand shown
# T4 sequence: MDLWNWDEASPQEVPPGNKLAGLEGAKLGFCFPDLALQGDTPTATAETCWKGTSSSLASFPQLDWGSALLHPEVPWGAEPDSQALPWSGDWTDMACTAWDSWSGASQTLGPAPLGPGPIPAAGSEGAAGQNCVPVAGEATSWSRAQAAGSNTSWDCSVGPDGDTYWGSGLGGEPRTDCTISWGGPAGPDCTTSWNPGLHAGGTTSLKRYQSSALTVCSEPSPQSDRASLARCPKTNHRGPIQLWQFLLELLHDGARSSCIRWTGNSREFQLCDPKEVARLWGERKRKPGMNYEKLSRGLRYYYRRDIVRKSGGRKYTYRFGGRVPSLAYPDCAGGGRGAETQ
# Procedure, shortened: as §1
# ELF3 = target: T5, ELF3 (Homo sapiens, UniProt P78545 1-371); settings: protein: recombinant; tags: N-terminal GST; dsDNA, one strand shown
# T5 sequence: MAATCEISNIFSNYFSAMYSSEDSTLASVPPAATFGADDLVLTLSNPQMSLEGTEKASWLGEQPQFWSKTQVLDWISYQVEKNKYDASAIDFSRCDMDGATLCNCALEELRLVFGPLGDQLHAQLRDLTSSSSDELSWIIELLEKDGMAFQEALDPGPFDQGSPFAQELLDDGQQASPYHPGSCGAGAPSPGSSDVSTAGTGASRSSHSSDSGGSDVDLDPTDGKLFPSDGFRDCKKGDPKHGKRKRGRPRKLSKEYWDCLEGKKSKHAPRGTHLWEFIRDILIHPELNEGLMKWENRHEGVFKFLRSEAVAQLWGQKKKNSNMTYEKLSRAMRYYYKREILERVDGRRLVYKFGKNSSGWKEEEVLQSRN
# Procedure, shortened: as §1
# CRX = CRX (Homo sapiens, UniProt O43186 1-299); settings: protein: recombinant; tags: N-terminal GST; dsDNA, one strand shown
# Procedure, shortened: as §1
# ETV1 = ETV1 (Homo sapiens, UniProt P50549 1-477); settings: protein: recombinant; tags: N-terminal GST; dsDNA, one strand shown
# Procedure, shortened: as §1
# ERF = target: T6, ERF (Homo sapiens, UniProt P50548 1-548); settings: protein: recombinant; tags: N-terminal GST; dsDNA, one strand shown
# T6 sequence: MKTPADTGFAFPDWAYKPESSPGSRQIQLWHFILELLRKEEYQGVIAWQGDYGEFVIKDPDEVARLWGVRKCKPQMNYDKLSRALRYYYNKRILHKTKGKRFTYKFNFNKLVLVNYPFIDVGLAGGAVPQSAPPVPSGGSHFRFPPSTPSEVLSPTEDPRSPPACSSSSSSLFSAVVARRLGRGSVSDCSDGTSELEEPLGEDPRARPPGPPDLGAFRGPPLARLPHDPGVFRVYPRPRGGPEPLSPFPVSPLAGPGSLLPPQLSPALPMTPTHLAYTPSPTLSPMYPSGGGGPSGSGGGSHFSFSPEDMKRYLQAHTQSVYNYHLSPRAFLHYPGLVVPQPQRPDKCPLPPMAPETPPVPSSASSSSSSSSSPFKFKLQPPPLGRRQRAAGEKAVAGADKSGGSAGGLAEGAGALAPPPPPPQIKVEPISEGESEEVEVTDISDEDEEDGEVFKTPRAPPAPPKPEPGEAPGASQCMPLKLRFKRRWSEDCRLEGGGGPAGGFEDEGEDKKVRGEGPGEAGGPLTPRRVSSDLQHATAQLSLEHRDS
# Procedure, shortened: as §1
# ETV3L = target: T7, ETV3L (Homo sapiens, UniProt Q6ZN32 1-361); settings: protein: recombinant; tags: N-terminal GST; dsDNA, one strand shown
# T7 sequence: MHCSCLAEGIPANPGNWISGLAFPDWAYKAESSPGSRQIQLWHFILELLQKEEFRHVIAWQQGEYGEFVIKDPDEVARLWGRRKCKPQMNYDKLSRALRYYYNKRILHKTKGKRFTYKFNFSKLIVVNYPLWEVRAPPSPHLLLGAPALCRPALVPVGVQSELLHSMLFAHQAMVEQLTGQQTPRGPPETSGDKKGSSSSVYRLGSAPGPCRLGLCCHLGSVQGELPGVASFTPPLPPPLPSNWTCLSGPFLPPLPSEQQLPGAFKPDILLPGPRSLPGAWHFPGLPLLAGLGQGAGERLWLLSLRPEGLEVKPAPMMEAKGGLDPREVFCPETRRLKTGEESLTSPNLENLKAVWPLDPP
# Procedure, shortened: as §1
# ETS2 = target: T8, ETS2 (Homo sapiens, UniProt P15036 1-469); settings: protein: recombinant; tags: N-terminal GST; dsDNA, one strand shown
# T8 sequence: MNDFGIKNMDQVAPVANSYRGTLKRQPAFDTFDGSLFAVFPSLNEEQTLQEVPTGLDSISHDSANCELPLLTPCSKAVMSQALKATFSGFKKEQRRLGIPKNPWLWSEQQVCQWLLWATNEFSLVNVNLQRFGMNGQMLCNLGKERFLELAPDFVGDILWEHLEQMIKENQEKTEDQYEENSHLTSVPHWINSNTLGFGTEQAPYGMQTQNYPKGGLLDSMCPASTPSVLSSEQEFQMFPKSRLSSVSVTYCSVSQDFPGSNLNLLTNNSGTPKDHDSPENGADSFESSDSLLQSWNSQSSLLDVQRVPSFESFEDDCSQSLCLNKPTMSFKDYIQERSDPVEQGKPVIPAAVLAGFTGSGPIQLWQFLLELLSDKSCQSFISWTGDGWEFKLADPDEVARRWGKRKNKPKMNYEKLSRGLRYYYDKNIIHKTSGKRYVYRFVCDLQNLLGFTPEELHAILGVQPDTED
# Procedure, shortened: as §1
# SPDEF = target: T9, SPDEF (Homo sapiens, UniProt O95238 1-335); settings: protein: recombinant; tags: N-terminal GST; dsDNA, one strand shown
# T9 sequence: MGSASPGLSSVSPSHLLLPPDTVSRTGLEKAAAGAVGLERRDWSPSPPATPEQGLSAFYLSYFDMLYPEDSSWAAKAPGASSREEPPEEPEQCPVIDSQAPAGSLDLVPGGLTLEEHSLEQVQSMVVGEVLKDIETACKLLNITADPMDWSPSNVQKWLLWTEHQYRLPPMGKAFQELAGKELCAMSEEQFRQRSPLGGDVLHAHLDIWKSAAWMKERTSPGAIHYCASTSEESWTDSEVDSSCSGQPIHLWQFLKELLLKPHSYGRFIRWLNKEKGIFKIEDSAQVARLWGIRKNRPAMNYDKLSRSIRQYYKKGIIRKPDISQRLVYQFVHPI
# Procedure, shortened: as §1
# ETV7 = target: T10, ETV7 (Homo sapiens, UniProt Q9Y603 1-341); settings: protein: recombinant; tags: N-terminal GST; dsDNA, one strand shown
# T10 sequence: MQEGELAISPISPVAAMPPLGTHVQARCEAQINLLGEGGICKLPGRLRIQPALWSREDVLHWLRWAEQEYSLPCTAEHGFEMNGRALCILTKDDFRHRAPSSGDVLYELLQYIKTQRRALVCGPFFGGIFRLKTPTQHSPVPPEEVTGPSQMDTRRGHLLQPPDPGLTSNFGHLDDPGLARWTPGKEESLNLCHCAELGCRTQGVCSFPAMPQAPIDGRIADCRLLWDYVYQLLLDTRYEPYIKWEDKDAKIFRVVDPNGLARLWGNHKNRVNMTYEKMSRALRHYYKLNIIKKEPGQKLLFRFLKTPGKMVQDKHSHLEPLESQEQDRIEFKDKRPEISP
# Procedure, shortened: as §1
# ELF5 = target: T11, ELF5 (Homo sapiens, UniProt Q9UKW6-2 1-255); settings: protein: recombinant; tags: N-terminal GST; dsDNA, one strand shown
# T11 sequence: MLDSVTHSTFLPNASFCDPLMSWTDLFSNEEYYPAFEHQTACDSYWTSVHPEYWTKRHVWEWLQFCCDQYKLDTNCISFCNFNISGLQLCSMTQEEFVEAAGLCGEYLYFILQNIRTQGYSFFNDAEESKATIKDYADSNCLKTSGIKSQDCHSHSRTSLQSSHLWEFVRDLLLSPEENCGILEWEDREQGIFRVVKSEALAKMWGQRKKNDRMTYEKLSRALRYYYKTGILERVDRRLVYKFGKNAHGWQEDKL
# Procedure, shortened: as §1
# ETV3 = target: T12, ETV3 (Homo sapiens, UniProt P41162-2 1-143); settings: protein: recombinant; tags: N-terminal GST; dsDNA, one strand shown
# T12 sequence: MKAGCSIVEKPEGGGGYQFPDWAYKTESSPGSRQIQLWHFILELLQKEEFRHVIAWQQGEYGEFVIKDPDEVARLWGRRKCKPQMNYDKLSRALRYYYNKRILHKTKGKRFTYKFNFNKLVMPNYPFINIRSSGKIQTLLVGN
# Procedure, shortened: as §1
# ETV6 = ETV6 (Homo sapiens, UniProt P41212 1-452); settings: protein: recombinant; tags: N-terminal GST; dsDNA, one strand shown
# Procedure, shortened: as §1
# ETV1, sequence (P50549 whole entry): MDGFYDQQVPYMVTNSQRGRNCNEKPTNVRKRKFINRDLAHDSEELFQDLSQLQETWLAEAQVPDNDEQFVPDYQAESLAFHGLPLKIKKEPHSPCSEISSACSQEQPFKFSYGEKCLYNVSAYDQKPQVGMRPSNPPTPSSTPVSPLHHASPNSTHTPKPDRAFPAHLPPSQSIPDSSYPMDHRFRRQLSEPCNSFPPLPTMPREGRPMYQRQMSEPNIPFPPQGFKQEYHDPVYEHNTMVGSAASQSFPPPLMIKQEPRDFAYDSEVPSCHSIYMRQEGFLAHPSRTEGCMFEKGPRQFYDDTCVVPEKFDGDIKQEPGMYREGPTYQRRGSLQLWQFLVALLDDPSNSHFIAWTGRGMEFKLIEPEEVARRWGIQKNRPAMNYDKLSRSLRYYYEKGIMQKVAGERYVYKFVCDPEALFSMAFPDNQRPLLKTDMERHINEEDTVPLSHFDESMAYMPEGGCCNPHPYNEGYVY
# ETV5, sequence (P41161 whole entry): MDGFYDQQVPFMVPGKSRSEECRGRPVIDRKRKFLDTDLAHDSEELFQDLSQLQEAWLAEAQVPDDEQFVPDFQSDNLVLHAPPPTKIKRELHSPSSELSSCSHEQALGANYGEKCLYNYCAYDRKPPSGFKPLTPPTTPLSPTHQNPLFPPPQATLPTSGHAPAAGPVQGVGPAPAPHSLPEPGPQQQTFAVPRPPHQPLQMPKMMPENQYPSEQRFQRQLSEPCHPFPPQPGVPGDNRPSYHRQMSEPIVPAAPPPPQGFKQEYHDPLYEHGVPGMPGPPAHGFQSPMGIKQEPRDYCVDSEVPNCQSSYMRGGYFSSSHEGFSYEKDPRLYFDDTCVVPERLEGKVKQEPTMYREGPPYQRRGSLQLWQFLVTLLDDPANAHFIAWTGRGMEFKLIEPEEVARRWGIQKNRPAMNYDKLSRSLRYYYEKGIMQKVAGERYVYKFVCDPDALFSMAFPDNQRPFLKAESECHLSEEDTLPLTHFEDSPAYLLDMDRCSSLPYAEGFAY
# ETV6, sequence (P41212 whole entry): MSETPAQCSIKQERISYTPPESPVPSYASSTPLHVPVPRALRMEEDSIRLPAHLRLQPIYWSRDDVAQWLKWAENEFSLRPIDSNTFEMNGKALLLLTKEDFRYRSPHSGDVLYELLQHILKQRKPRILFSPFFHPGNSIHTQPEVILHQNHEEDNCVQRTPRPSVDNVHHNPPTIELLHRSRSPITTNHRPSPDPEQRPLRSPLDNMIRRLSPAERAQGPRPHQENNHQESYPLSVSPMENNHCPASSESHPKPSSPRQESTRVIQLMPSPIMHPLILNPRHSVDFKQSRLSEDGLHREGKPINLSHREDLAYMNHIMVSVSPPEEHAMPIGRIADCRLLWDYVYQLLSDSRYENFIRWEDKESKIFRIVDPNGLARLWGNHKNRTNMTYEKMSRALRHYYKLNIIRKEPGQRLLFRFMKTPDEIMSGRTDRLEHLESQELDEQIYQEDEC
# ELF4, sequence (Q99607 whole entry): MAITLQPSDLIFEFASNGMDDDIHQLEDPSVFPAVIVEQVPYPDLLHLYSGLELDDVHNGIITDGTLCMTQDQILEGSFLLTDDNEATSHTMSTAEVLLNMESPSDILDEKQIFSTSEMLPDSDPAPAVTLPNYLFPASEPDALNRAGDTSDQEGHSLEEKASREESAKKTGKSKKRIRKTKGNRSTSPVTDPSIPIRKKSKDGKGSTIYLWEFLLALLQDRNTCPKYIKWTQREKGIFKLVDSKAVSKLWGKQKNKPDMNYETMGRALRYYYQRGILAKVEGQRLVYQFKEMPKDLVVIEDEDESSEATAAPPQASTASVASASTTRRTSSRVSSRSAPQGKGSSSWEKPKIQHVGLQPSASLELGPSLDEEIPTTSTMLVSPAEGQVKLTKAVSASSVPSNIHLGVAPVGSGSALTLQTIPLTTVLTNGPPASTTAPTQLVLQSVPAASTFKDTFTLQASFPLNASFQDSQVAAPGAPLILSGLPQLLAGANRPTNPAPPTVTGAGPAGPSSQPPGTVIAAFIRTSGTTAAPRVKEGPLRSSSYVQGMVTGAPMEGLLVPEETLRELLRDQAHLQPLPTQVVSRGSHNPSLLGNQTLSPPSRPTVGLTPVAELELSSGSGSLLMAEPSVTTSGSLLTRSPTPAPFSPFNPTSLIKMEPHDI
# HSF1, sequence (Q00613 whole entry): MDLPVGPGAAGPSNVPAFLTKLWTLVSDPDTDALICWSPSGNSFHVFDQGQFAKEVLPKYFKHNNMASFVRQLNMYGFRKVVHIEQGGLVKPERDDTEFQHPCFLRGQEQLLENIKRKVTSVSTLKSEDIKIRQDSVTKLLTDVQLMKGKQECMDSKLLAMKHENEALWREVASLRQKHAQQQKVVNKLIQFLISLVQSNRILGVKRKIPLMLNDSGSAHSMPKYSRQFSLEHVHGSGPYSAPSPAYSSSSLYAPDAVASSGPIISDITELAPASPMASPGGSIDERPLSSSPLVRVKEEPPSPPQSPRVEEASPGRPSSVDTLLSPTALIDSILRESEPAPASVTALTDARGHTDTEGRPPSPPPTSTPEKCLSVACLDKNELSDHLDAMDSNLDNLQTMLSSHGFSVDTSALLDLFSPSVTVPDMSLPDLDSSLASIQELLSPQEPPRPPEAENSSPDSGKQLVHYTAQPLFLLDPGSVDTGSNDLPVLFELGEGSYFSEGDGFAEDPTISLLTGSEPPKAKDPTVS
# CRX, sequence (O43186 whole entry): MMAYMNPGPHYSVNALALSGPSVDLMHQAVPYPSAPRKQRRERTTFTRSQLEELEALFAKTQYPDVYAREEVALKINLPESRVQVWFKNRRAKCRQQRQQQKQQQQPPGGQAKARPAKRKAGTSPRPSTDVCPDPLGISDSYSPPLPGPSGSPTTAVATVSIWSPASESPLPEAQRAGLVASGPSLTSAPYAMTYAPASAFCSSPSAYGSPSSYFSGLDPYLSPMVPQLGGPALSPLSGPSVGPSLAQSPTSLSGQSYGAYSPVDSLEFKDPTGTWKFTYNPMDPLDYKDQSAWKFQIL
sequence,measurement,setting,value
CTTATA,binding signal,FEV,"1.31 fold enrichment (6-mer frequency, TF over GST control)"
same,binding signal,ETV5,"1.29 fold enrichment (6-mer frequency, TF over GST control)"
same,binding signal,HSF1,"1.65 fold enrichment (6-mer frequency, TF over GST control)"
same,binding signal,SPIC,"1.34 fold enrichment (6-mer frequency, TF over GST control)"
same,binding signal,ELF4,"1.32 fold enrichment (6-mer frequency, TF over GST control)"
same,binding signal,ELK4,"1.38 fold enrichment (6-mer frequency, TF over GST control)"
same,binding signal,ETV2,"1.15 fold enrichment (6-mer frequency, TF over GST control)"
same,binding signal,ELF3,"1.37 fold enrichment (6-mer frequency, TF over GST control)"
same,binding signal,CRX,"2.27 fold enrichment (6-mer frequency, TF over GST control)"
same,binding signal,ETV1,"1.49 fold enrichment (6-mer frequency, TF over GST control)"
same,binding signal,ERF,"1.29 fold enrichment (6-mer frequency, TF over GST control)"
same,binding signal,ETV3L,"1.35 fold enrichment (6-mer frequency, TF over GST control)"
same,binding signal,ETS2,"1.41 fold enrichment (6-mer frequency, TF over GST control)"
same,binding signal,SPDEF,"1.51 fold enrichment (6-mer frequency, TF over GST control)"
same,binding signal,ETV7,"1.39 fold enrichment (6-mer frequency, TF over GST control)"
same,binding signal,ELF5,"1.48 fold enrichment (6-mer frequency, TF over GST control)"
same,binding signal,ETV3,"1.28 fold enrichment (6-mer frequency, TF over GST control)"
same,binding signal,ETV6,"1.33 fold enrichment (6-mer frequency, TF over GST control)"
